Results filed as inconclusive are left out. Entries that show only a call come without a potency. The source made the active and inactive calls. Calls come from the whole dose curve.

5-hydroxytryptamine receptor 2A (Homo sapiens), sequence (P28223 whole entry, looked up): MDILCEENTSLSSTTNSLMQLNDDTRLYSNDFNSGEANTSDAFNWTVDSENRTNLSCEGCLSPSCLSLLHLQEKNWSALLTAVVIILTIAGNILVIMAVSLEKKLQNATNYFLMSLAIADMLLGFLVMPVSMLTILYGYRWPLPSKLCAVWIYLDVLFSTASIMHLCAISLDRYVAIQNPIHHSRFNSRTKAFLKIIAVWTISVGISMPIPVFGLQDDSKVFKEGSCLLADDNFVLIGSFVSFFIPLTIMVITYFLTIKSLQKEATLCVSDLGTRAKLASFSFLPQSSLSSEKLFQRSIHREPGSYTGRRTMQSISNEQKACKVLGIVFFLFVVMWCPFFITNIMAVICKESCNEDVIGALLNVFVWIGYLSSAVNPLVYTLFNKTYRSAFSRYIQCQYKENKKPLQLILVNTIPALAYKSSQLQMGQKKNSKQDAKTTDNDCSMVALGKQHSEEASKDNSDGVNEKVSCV

This test concerns the target 5-hydroxytryptamine receptor 2A (Homo sapiens) (UniProt P28223). Put plainly: 5-hydroxytryptamine receptor 2A (HTR2A) small molecule agonists, cell-based qHTS assay (AID 1963587). Note: nearly all actives have a fitted effect of over 30% in size. Conditions: HTR2A-CHO cells, calcium flux fluorescence, agonist mode; series mostly up to 76.8 µM. Put shortly:
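Kinetic calcium-flux fluorescence (2 min, 1 sec intervals) after compound addition in agonist mode. HTR2A-CHO cells were cultured 18 h, then dye-loaded 1 h at 37 C.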
For orientation: qHTS replaces the single test concentration by a dilution series.
`N#Cc1sc2c(=O)c3ccccc3c(=O)c=2sc1C#N`: the Potency entry is “inactive”. Regarding `C=CC(=O)OCC`, the Potency result is “inactive”. Under `Cc1c(Cl)c(=O)oc2cc(OP(=O)(OCCCl)OCCCl)ccc12` stands “inactive”; under `O=C(CBr)Nc1ccc(Cl)cc1C(=O)c1ccccc1F`, “inactive”; under `CC1=NNC(=O)N(/N=C/c2cccnc2)C1`, “inactive”. Under `[O-][Cl+3]([O-])([O-])O` stands “inactive”. Under `CCn1cc[n+](C)c1` (tested in a mixture with another compound) stands “inactive”; under `CCOC(=O)C(Cl)Cc1cc(-n2nc(C)n(C(F)F)c2=O)c(F)cc1Cl` (centres undefined), “inactive”; under `COc1ccc(C(=O)c2c(C)n(CCN3CCOCC3)c3ccccc23)cc1`, “inactive”. On to `CSC(C)(C)/C=N/O`, for which the Potency entry is “inactive”.

On to `CCOP(=O)(SC(C)CC)N1CCSC1=O` (centres undefined), for which the Potency entry was “inactive”. As for `CCNP(=S)(OC)O/C(C)=C/C(=O)OC(C)C` (centres undefined), the entry is “inactive”.

As to `COP(=O)(OC)O/C(C)=C/C(=O)N(C)C`, the Potency result was “inactive”. As for `CN1C2CCC(C)(C)C1CC(OC(=O)C(O)(c1cccs1)c1cccs1)C2` (centres undefined), the entry is “inactive”. As for `O=C1OC(=O)C2C1C1(Cl)C(Cl)=C(Cl)C2(Cl)C1(Cl)Cl` (centres undefined), the entry is “inactive”; as for `C[C@H](CN1CCOCC1)C(C(=O)N1CCCC1)(c1ccccc1)c1ccccc1`, “inactive”. As for `NNCc1ccccc1`, the entry is “inactive”; as for `ClC(Br)Br`, “inactive”.

With `C#CC(C)(C)O`, the Potency entry is “inactive”. As for `CNC(=O)O/N=C(\C)C(C)S(C)(=O)=O` (centres undefined), the entry is “inactive”. As for `CCOC(=O)c1cn2nc(OP(=S)(OCC)OCC)cc2nc1C`, the entry is “inactive”; as for `CC(C)(c1ccc(O)c(-c2ccccc2)c1)c1ccc(O)c(-c2ccccc2)c1`, “inactive”. Under `CCC1(c2ccccc2)C(=O)N(COC)C(=O)N(COC)C1=O` stands “inactive”; under `CCS(=O)(=O)CCSP(=O)(OC)OC`, “inactive”; under `O=C(Nc1ccccc1-c1ccc(Cl)cc1)c1cccnc1Cl`, “inactive”. In the case of `O=C(NC(O)C(Cl)(Cl)Cl)NC(O)C(Cl)(Cl)Cl` (centres undefined), the Potency result is “inactive”.

`CNC(=O)Oc1cccc(N=CN(C)C)c1`: the Potency entry is “inactive”. Regarding `ClCc1ccccc1Cl`, the Potency entry was “inactive”. As for `CCOP(=S)(OCC)Oc1nc(Cl)n(C(C)C)n1`, the entry is “inactive”; as for `CCOP(=S)(OCC)Oc1ccc(Cl)cc1Cl`, “inactive”; as for `CC(C)O.CC(C)O.OCCN(CCO)CCO.OCCN(CCO)CCO.[Ti]`, “inactive”.

As to `CNC(=O)O/N=C(/CSC)C(C)(C)C`, the Potency entry is “inactive”. Consider `C/C=C/C=O`, for which the Potency entry was “inactive”.

`CNC(=O)Oc1ccccc1C(C)C`: the Potency entry is “inactive”.

Values taken from PubChem BioAssay (Tox21).
